# Data taken from PubChem BioAssay (NCATS).
# Several values for one entry are separate records, joined by “and”; a condition that tells them apart may be missing. Identical values can stand only once. Inconclusive results are not listed. A call without a number means that no potency is given here. A structure can be active in one record and inactive in another. Activity calls are given as the source filed them. Unless noted, the call rests on the fitted dose curve; in most records, active means well fitted curve in the direction sought with a large enough effect; inconclusive means small, poorly fitted or top-dose-only effect, or another doubt; inactive means no such curve, though single readings can be large; an effect the other way counts as inactive or inconclusive.
# How the values were obtained:
# [1] = target: Catechol O-methyltransferase (Homo sapiens) (UniProt P21964); experiment: Confirmatory Screen for Target Class Profiling of Small Molecule Inhibitors of Methyltransferases (AID 1745852; calls by dose curve; further: potency means the concentration at half of the fitted maximal effect); settings: MTase-Glo luminescence, SAH detection, recombinant enzyme; measured here: COMT max response; stronger effect = lower value
# [2] = target: Guanidinoacetate N-methyltransferase (Homo sapiens) (UniProt Q14353); experiment: as above; settings: MTase-Glo luminescence, SAH detection, recombinant enzyme; activity change, negative = inhibition: at 57.3 µM (top of the series) unless noted
# [3] = target: Nicotinamide N-methyltransferase (Homo sapiens) (UniProt P40261); experiment: as above; settings: MTase-Glo luminescence, SAH detection, recombinant enzyme; measured here: NNMT max response; stronger effect = lower value
# [4] = target: Phenylethanolamine N-methyltransferase (Homo sapiens) (UniProt P11086); experiment: as above; settings: MTase-Glo luminescence, SAH detection, recombinant enzyme; measured here: PNMT max response; stronger effect = lower value
# [5] = target: Glutathione peroxidase 1 (Homo sapiens) (UniProt P07203); experiment: Primary qHTS Assay for Inhibitors of Recombinant Selenoprotein Glutathione Peroxidase 1 (GPX1) (AID 1845191); further: nearly all actives have a fitted effect of over 65% in size
# How it was run: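 GR-coupled assay: compounds preincubated 30 min at room temperature with GPX1, then reaction started with CHP; final 10 nM GPX1, 1 mM GSH, 0.5 mM CHP, 0.5 mM NADPH, 100 nM GR, 0.01% BSA, pH 7.5 Tris buffer. NADPH fluorescence (340/450 nm) read at 0 and 15 min.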
# [6] = target: Phospholipid hydroperoxide glutathione peroxidase GPX4 (Homo sapiens) (UniProt P36969); experiment: Primary qHTS Assay for Inhibitors of Recombinant Selenoprotein Glutathione Peroxidase 4 (GPX4) (AID 1845192); further: nearly all actives have a fitted effect of over 65% in size; further: potency means the concentration at half of the fitted maximal effect
# How it was run: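 GR-coupled assay: recombinant GPX4 preincubated 30 min with compound at room temperature; final 200 nM GPX4, 1 mM GSH, 0.5 mM cumene hydroperoxide, 0.5 mM NADPH, 100 nM GR, 0.01% BSA, pH 7.5 Tris. NADPH fluorescence (340/450 nm) read at 0 and 15 min.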
# [7] = target: Luciferin 4-monooxygenase (Photinus pyralis) (UniProt P08659); experiment: Primary firefly luciferase (FLuc) qHTS assay for identification of artifact compounds. (AID 1845220); further: nearly all actives have a fitted effect of over 60% in size
# How it was run: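 D-luciferin and ATP (10 uM each, final) in Tris acetate buffer pH 7.6 were incubated with compounds for 15 min at room temperature. The reaction was started with 10 nM Photinus pyralis luciferase and luminescence read after 5 min. Percent inhibition was fitted to a 4-parameter Hill equation.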
# [8] = Primary fluorescence-based thiol-reactive (MSTI) qHTS assay for identification of artifact compounds. (AID 1845221); further: nearly all actives have a fitted effect of over 65% in size; further: potency means the concentration at half of the fitted maximal effect
# How it was run: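 Thiol-reactive compounds detected by quenching of 4 uM MSTI fluorescence (525/598 nm) after 1 h room-temperature dark incubation in PBS pH 7.4, 2% DMSO. qHTS titration; percent inhibition Hill-fitted against Acetyl-MSTI/MSTI controls.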
# [9] = test system: Nanoluciferase (engineered Oplophorus gracilirostris luciferase); experiment: Primary Nanoluciferase (NLuc) qHTS assay for identification of artifact compounds. (AID 1845222)
# How it was run: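 Diluted conditioned medium from NLuc-expressing S16 cells treated with compounds for 15 min at room temperature, then Nano-Glo substrate added; luminescence read after 5 min. Percent inhibition versus no-enzyme and DMSO controls fitted to 4-parameter Hill equation.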
# [10] = NCATS anti-infectives library activity on the primary C. elegans qHTS viability assay (AID 1745855; calls by dose curve; further: potency means the concentration at half of the fitted maximal effect)
# How it was run: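 Viability read-out is GFP fluorescence of PE254-GFP-FLuc C. elegans, measured by laser cytometry (488 nm) at day 0, 3 and 7. Ten L1 worms per well were incubated 7 days at 21 °C with compounds and bacterial capsules in S medium.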
# [11] = target: Rap guanine nucleotide exchange factor 3 (Homo sapiens) (UniProt O95398); experiment: Confirmatory qHTS for agonist of cAMP-regulated guanine nucleotide exchange factor 3 (EPAC1) (AID 1645881);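 further: EPAC1 catalysed release of BODIPY-GDP from Rap1B seen as fluorescence loss; nearly all actives have a fitted effect of over 75% in size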
# [12] = target: Rap guanine nucleotide exchange factor 4 (Homo sapiens) (UniProt Q8WZA2); experiment: Confirmatory qHTS for agonist of cAMP-regulated guanine nucleotide exchange factor 4 (EPAC2) (AID 1645884);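 further: nucleotide exchange releases bodipy-GDP from Rap1 and this lowers its fluorescence; nearly all actives have a fitted effect of over 65% in size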
# [13] = target: Rap guanine nucleotide exchange factor 4 (Homo sapiens) (UniProt Q8WZA2); experiment: Confirmatory qHTS for antagonist of cAMP-regulated guanine nucleotide exchange factor 4 (EPAC2) (AID 1645885); further: nearly all actives have a fitted effect of over 25% in size
# [14] = target: Metallo-beta-lactamase type 2 (Klebsiella pneumoniae) (UniProt C7C422); experiment: qHTS to identify inhibitors of the New Delhi Metallo-beta-lactamase (NDM): assay validation screen against the NCATS LOPAC Collection (AID 1794843); further: potency means the concentration at half of the fitted maximal effect;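 on activity change, negative = inhibition: nitrocefin turnover by NDM-1 measured as 485 nm absorbance at plateau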
# How it was run: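 NDM-1 at 2 nM final in 50 mM HEPES pH 7.0 with 1 uM ZnSO4 and 0.01% Tween20 was preincubated with library compounds in DMSO. Nitrocefin (50 uM stock) was then added, and absorbance at 485 nm was read at the kinetic plateau.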
# [15] = NCATS anti-infectives library activity on HEK293 viability as a counter-qHTS vs the C. elegans viability qHTS (AID 1745854);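 further: HEK293 cells exposed to compounds for 24 hr before the viability read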
# How it was run: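 Compounds were acoustically plated (several concentrations, 1:5, final up to 41.7 uM), then 1500 HEK293 cells added per well and incubated 24 hr at 37C, 5% CO2. CellTiter-Glo was added and luminescence read after 10 min.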
# Sequence of Nicotinamide N-methyltransferase (Homo sapiens) (P40261 whole entry, looked up): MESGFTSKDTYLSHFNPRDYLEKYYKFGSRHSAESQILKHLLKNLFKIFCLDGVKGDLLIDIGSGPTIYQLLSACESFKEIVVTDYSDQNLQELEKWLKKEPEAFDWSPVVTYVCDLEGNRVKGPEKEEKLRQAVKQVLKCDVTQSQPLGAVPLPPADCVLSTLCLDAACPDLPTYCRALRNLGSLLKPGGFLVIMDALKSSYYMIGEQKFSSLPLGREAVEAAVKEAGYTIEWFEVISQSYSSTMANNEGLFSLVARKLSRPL
# Sequence of Metallo-beta-lactamase type 2 (Klebsiella pneumoniae) (C7C422 whole entry, looked up): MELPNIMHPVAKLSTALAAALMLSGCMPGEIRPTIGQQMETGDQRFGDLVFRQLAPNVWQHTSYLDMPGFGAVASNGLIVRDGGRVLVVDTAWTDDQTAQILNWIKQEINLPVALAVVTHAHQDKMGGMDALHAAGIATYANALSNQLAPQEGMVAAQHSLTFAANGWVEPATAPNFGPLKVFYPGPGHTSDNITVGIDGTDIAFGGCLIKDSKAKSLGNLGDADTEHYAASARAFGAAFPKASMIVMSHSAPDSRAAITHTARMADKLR
# Sequence of Phenylethanolamine N-methyltransferase (Homo sapiens) (P11086 whole entry, looked up): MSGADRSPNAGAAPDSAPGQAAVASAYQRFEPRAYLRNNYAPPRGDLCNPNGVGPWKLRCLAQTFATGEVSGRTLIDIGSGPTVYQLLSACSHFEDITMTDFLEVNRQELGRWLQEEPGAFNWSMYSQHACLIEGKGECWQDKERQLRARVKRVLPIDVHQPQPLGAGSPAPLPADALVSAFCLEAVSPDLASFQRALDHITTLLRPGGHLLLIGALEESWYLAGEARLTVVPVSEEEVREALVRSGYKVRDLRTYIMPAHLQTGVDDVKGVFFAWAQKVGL
# Sequence of Glutathione peroxidase 1 (Homo sapiens) (P07203 whole entry, looked up): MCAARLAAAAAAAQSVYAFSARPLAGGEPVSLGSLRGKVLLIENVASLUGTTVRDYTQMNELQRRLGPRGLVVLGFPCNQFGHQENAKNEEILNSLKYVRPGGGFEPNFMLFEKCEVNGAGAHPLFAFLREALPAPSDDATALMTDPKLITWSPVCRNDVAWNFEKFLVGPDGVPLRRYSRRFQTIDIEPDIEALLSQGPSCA
# Sequence of Catechol O-methyltransferase (Homo sapiens) (P21964 whole entry, looked up): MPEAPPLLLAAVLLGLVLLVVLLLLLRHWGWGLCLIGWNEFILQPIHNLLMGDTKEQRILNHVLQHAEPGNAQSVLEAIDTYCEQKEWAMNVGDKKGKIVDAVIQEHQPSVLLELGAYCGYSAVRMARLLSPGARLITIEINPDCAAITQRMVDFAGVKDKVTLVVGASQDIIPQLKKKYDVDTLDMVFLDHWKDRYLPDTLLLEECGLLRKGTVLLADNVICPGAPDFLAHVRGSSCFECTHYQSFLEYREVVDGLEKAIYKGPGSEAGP
# Sequence of Phospholipid hydroperoxide glutathione peroxidase GPX4 (Homo sapiens) (P36969 whole entry, looked up): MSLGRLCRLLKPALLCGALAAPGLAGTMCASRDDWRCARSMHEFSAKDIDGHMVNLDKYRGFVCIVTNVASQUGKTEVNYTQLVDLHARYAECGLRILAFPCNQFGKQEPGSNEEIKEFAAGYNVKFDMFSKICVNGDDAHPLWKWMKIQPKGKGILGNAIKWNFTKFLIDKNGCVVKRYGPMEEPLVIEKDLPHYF
# Sequence of Rap guanine nucleotide exchange factor 4 (Homo sapiens) (Q8WZA2 whole entry, looked up): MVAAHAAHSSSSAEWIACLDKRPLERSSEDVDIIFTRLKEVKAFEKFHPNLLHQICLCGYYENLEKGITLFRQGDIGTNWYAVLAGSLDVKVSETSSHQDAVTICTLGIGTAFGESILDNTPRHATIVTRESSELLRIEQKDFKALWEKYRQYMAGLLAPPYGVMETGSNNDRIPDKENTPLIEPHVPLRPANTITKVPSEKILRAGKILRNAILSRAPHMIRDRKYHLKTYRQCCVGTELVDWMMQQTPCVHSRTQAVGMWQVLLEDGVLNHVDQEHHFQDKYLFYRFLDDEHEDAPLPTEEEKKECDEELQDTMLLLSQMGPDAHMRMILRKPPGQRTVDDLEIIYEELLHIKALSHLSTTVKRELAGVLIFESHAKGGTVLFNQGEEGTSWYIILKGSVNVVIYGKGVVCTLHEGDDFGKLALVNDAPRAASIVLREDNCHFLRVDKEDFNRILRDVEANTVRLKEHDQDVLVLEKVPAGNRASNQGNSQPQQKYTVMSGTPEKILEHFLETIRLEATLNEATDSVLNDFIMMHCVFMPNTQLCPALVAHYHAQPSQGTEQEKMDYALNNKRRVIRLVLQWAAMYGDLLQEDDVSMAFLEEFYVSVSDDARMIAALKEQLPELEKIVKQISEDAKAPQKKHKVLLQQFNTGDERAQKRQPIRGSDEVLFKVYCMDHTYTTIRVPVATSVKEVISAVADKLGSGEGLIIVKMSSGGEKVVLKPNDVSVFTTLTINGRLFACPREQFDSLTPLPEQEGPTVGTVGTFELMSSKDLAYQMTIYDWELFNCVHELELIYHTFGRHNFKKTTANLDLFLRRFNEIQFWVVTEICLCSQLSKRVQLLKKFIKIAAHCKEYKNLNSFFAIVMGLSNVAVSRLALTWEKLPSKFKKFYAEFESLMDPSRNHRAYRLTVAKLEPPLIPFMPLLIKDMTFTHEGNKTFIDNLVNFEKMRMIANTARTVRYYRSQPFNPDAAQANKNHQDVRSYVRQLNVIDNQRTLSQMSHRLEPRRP
# Sequence of Rap guanine nucleotide exchange factor 3 (Homo sapiens) (O95398 whole entry, looked up): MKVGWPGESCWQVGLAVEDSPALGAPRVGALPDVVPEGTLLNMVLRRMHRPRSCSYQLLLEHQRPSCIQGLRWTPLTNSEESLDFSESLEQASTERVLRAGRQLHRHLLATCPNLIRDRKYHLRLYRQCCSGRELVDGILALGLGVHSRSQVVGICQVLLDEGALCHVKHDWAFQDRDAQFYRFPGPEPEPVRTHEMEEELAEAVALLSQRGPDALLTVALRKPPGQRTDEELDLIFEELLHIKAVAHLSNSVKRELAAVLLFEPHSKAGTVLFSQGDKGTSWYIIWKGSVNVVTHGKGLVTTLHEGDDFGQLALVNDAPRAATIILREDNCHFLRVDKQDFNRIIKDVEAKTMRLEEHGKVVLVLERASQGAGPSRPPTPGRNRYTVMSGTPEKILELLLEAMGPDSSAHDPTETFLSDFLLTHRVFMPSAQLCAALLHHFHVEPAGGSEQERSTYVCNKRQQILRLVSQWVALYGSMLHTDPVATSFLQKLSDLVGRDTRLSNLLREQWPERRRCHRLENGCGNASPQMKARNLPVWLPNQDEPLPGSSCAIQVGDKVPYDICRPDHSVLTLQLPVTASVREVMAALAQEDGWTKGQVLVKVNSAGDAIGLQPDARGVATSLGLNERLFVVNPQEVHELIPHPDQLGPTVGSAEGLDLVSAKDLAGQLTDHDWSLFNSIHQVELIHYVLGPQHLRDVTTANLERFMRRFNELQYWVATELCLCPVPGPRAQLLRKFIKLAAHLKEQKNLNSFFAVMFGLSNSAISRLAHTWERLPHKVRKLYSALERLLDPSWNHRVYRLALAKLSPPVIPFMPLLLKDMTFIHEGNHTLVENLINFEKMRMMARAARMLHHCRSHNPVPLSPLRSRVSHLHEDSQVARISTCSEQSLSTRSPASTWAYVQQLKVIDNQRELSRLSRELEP
compound,measurement,setting,value
COc1ccc2c(Oc3ccc(NC(=O)c4c(C)n(CC(C)(C)O)n(-c5ccccc5)c4=O)cc3F)ccnc2c1,activity,[1],-4.14%
same,"activity change, negative = inhibition",[2],-3.46%
same,activity,[3],-7.85%
same,activity,[4],-1.86%
same,Potency,[5],inactive
same,Potency,[6],inactive
same,Potency,[7],inactive
same,Potency,[8],inactive
same,Potency,[9],inactive
COc1ccc(-c2nc(N3CCOCC3)c3sc(CN(C)c4ncc(C(=O)NO)cn4)cc3n2)cn1,Potency,[10],14.5 µM (active)
same,Potency,[6],inactive
CC1(C)CCC2=C(O1)c1ccccc1C(=O)C2=O,outcome,[11],inactive
same,outcome,[12],inactive
same,outcome,[13],inactive
same,activity,[1],-19.8%
same,Potency,[2],9.68 µM (active)
same,activity,[3],-22.7%
same,activity,[4],-16.1%
same,Potency,[14],inactive
same,Potency,[6],inactive
COc1cc(N2CCC(N3CCN(C)CC3)CC2)ccc1Nc1ncc(Cl)c(Nc2ccccc2S(=O)(=O)C(C)C)n1,activity,[1],-29.5%
same,Potency,[2],27.1 µM (active)
same,activity,[3],-19%
same,activity,[4],-27.6%
same,Potency,[5],inactive
same,Potency,[6],inactive
same,Potency,[7],inactive
same,Potency,[9],inactive
O=C(O)CCC1CCC(c2cc(F)ccc2F)(S(=O)(=O)c2ccc(Cl)cc2)CC1 (stereo not given),outcome,[15],inactive
same,Potency,[5],inactive
same,Potency,[6],inactive
CC1CCC(C(=O)N(c2cc(C#CC(C)(C)C)sc2C(=O)O)C2CCC(O)CC2)CC1 (stereo not given),outcome,[15],inactive
same,Potency,[10],inactive
same,Potency,[5],inactive
same,Potency,[6],9.04 µM (active)
same,Potency,[7],inactive
same,Potency,[8],inactive
same,Potency,[9],inactive
Cn1c(N2CCCCS2(=O)=O)nc(C(=O)NCc2ccc(F)cc2)c(O)c1=O,outcome,[15],inactive
same,Potency,[6],inactive
same,Potency,[7],inactive
same,Potency,[8],1.34 µM (active)
same,Potency,[9],inactive
CC1(C)CCC(CN2CCN(c3ccc(C(=O)NS(=O)(=O)c4ccc(NCC5CCOCC5)c([N+](=O)[O-])c4)c(Oc4cnc5[nH]ccc5c4)c3)CC2)=C(c2ccc(Cl)cc2)C1,activity,[1],-3.58%
same,"activity change, negative = inhibition",[2],1.26% [at 29.8 µM]
same,activity,[3],-11.4%
same,activity,[4],-21.8%
same,Potency,[6],inactive and 3.16 µM (active)
same,Potency,[7],inactive
same,Potency,[8],inactive
same,Potency,[9],inactive
CC(=O)N[C@@H](CS)C(=O)O,outcome,[15],inactive
same,Potency,[14],inactive
same,Potency,[5],inactive
same,Potency,[6],inactive
CCCCC1C(=O)N(c2ccccc2)N(c2ccccc2)C1=O,Potency,[14],inactive
same,Potency,[5],inactive
same,Potency,[6],inactive
CN(C)c1cc(NC(=O)CNC(C)(C)C)c(O)c2c1C[C@@H]1C[C@H]3[C@H](N(C)C)C(=O)C(C(N)=O)=C(O)[C@@]3(O)C(=O)C1=C2O,Potency,[5],inactive
CCN(CC)CCOC(=O)c1ccc(N)cc1,Potency,[14],inactive
same,Potency,[5],inactive
same,Potency,[6],inactive
COc1ccc(-c2cc(=O)c3c(O)cc(O)cc3o2)cc1O,Potency,[5],inactive
Clc1ccc(C(c2ccc(Cl)cc2)n2cc[n+](CC(OCc3ccc(Cl)cc3Cl)c3ccc(Cl)cc3Cl)c2)cc1 (stereo not given),Potency,[14],inactive
same,Potency,[5],inactive
same,Potency,[6],inactive
NC(CO)(CO)CCc1ccc(Sc2cccc(OCc3ccccc3)c2)cc1Cl,Potency,[5],inactive
same,Potency,[6],inactive
O=C(NOCC(O)CO)c1cc(Br)c(F)c(F)c1Nc1ccc(I)cc1F (stereo not given),Potency,[5],inactive
CC(=O)c1ccc(S(=O)(=O)NC(=O)NC2CCCCC2)cc1,Potency,[14],inactive
same,Potency,[5],inactive
same,Potency,[6],inactive
CC1(C)Cc2c(sc(NC(=S)NC(=O)c3ccccc3)c2C(=O)O)CO1,Potency,[5],inactive
CCc1ccc(OCc2ccccc2C(=O)Nc2ccc3nc(C)cc(N)c3c2)cc1,Potency,[5],inactive
CCCNC(=O)NS(=O)(=O)c1ccc(Cl)cc1,Potency,[14],inactive
same,Potency,[6],inactive
same,Potency,[7],inactive
same,Potency,[8],inactive
O=C1C[C@@H](c2ccc(O)cc2)Oc2cc(O)cc(O)c21,Potency,[5],inactive
CC(C)NCC(O)COc1cccc2[nH]ccc12 (stereo not given),Potency,[14],inactive
same,Potency,[6],inactive
same,Potency,[7],inactive
same,Potency,[8],inactive
same,Potency,[9],inactive
COc1ccccc1N1CCN(CCCNc2cc(=O)n(C)c(=O)n2C)CC1,Potency,[14],inactive
same,Potency,[5],inactive
same,Potency,[6],inactive
same,Potency,[7],inactive
same,Potency,[8],inactive
same,Potency,[9],inactive
CCN(CC)CCNC(=O)c1ccc(N)cc1,Potency,[14],inactive
same,Potency,[5],inactive
same,Potency,[6],inactive
same,Potency,[7],inactive
same,Potency,[8],inactive
same,Potency,[9],inactive
CCN1CCC[C@H]1CNC(=O)c1cc(S(N)(=O)=O)ccc1OC,Potency,[14],inactive
same,Potency,[5],inactive
same,Potency,[6],inactive
same,Potency,[7],inactive
same,Potency,[8],inactive
same,Potency,[9],inactive
CC/C(=C(\c1ccccc1)c1ccc(OCCN(C)C)cc1)c1ccccc1,Potency,[14],14.1 µM (active) and inactive
same,Potency,[6],inactive
NCCS,Potency,[14],inactive
same,Potency,[5],inactive
same,Potency,[6],inactive
CC1=C(/C=C/C(C)=C/C=C/C(C)=C/C(=O)Nc2ccc(O)cc2)C(C)(C)CCC1,Potency,[14],inactive
same,Potency,[6],inactive
COc1cccc(-c2cc(=O)c3ccccc3o2)c1N,Potency,[14],inactive
same,Potency,[6],inactive
CCCCCCCCCCCC1=C(O)C(=O)C=C(O)C1=O,Potency,[5],inactive
C[N+](C)(C)CCCCCC[N+](C)(C)C,Potency,[14],inactive
same,Potency,[6],inactive
CN(C)CCC(c1ccccc1)c1ccccn1 (stereo not given),Potency,[14],inactive
same,Potency,[5],inactive
same,Potency,[6],inactive
same,Potency,[7],inactive
same,Potency,[9],inactive
COC1CCC(N(C(=O)C2CCC(C)CC2)c2cc(C3=CCCCC3)sc2C(=O)O)CC1 (stereo not given),Potency,[5],inactive
Clc1ccc(Cn2c(CN3CCCC3)nc3ccccc32)cc1,Potency,[14],inactive
same,Potency,[5],inactive
same,Potency,[6],inactive
same,Potency,[7],inactive
same,Potency,[8],inactive
same,Potency,[9],inactive
N[C@@]1(C(=O)O)CS(=O)(=O)[C@H]2[C@H](C(=O)O)[C@H]21,Potency,[5],inactive
COC(=O)[C@@H]1[C@H]2C[C@H]3c4[nH]c5ccccc5c4CCN3C[C@@H]2CC[C@@H]1O,Potency,[14],inactive
same,Potency,[5],inactive
same,Potency,[6],inactive
same,Potency,[7],inactive
same,Potency,[8],inactive
same,Potency,[9],inactive
O=C(NCCN1CCOCC1)c1ccc(Cl)cc1,Potency,[14],inactive
same,Potency,[5],inactive
same,Potency,[6],inactive
O=C(O)CCc1nc(-c2ccccc2)c(-c2ccccc2)o1,Potency,[14],inactive
same,Potency,[6],inactive
same,Potency,[7],inactive
same,Potency,[8],inactive
